Common to all, as to experiment: NCI-60 one-dose screen, 48 h (100 = growth as untreated, 0 = no growth, -100 = all killed)
Holding throughout (conditions): 10 µM

Assay [1] concerns RPMI-8226 leukemia.
Assay [2] concerns OVCAR-8 ovarian.
Assay [3] relates to OVCAR-5 ovarian.
Assay [4] has as its system OVCAR-4 ovarian.
Assay [5] has as its system SK-OV-3 ovarian.
Assay [6] has as its system OVCAR-3 ovarian.
The test system of assay [7] is HS 578T breast.
Assay [8] deals with NCI/ADR-RES ovarian.
Assay [9] relates to T-47D breast.
For assay [10], the system named is IGROV1 ovarian.

The panel holds about 83,000 compounds, 20% with a hit somewhere; the sample as a whole holds those more often.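 Cell lines were cultured in 96-well plates, exposed to a single compound concentration, and assessed for percent growth 48 hours later.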 A number with no mark means an inactive call. The source made the active and inactive calls. How the source made its calls: active means growth percent below 10; inactive means the rest.

As to `Clc1ccc(Nc2ccnc(NCCCNc3ccnc4cc(Cl)ccc34)n2)cc1`, the growth in assay [1] is -62.1% (active); in [2] it was -49% (active); in [3], 18.3%; in assay [4], 6.79% (active); in [5], -32% (active); in assay [6] it was -19% (active). Moreover, the growth in assay [7] is -56.7% (active); in assay [8], 4.05% (active); in [9], -63.7% (active).
Take `CC(=O)O[C@]1(C)CC[C@H]2[C@H](CNCCc3ccc(Cl)cc3)C(=O)O[C@@H]2C2=C(C)C(=O)C[C@H]21`: the growth in assay [1] is 64.7%; in assay [2], 93.1%; in assay [3], 100%; in assay [4] it was 87.4%; in [5] it was 101%; in assay [10], 97.5%. The figures for the growth in [6] and in assay [9] were 99.2% and 92.3%, respectively.
With `Cc1ccc(NC(=O)Nc2cccnc2)cc1NC(=O)Nc1cccnc1`, the growth in assay [1] is 42.9%; in assay [2], 73.8%; in assay [3], 110%; in [4] it was 77.7%; in assay [5], 101%; in assay [10], 68.5%. The values for the growth in [6], in assay [8] and in assay [9] were 93.2%, 87.6% and 58%, respectively.
For `COc1cc(C2CC(c3ccc(Nc4ccnc5cc(Cl)ccc45)cc3)=NN2c2ccc(Cl)cc2)cc(OC)c1OC` (stereo unspecified), the growth in assay [1] is 44.7%; in assay [2], 53.8%; in assay [3], 80.6%; in assay [4], 69.7%; in assay [5], 79.2%; in assay [6], 38%. Moreover, the growth is 61.6% in assay [7], 29.6% in assay [8] and 41.3% in assay [9].
In the case of `O=C(Nc1cccc(-n2cc(-c3ccncc3)c(-c3ccc(O)c(Cl)c3)n2)c1)c1ccc(Cl)c(Cl)c1`, the growth was 18.1% in [1]; 35.7% in assay [2]; 109% in assay [3]; 67% in [4]; 80.9% in [5]; 60.7% in [10]. The growth in assay [6] is 81.7%; in assay [8], 49.6%; in assay [9], 36%.
On to `O=C(C[n+]1ccccc1)c1ccc2ccccc2c1`, for which the growth in [1] was 93.4%; in assay [2], 89%; in assay [3], 75.9%; in assay [4], 86.3%; in assay [5], 101%; in [10], 105%. For the same compound, the growth is 95% in assay [6], 92% in assay [8] and 87.2% in assay [9].
Regarding `COC(=O)c1ccc(=O)oc1`, the growth is 93.7% in assay [1]; 104% in assay [2]; 89.1% in [3]; 102% in assay [4]; 107% in assay [5]; 112% in assay [10]. Moreover, the growth was 116% in assay [6] and 96.3% in assay [9].
Consider `COc1ccc(-c2nnc(-c3c(-c4ccccc4)nc4ncccn34)o2)cc1OC`, for which the growth in assay [1] was 94.8%; in assay [2], 99%; in assay [3], 91.7%; in [4] it was 93.1%; in [5], 95.9%; in [10] it was 98.5%. Besides, the growth in [6] is 108%; in assay [8] it was 101%; in assay [9], 87.2%.
In the case of `Cc1nc2ccccc2c(N)c1-c1cc(C)c2c(C)nc3ccccc3c2n1`, the growth in assay [1] was -40.9% (active); in [2], -29.4% (active); in assay [3], 32.4%; in assay [4], -64.1% (active); in [5] it was 96.7%; in assay [10] it was -92% (active). The growth in assay [6] is -96.6% (active); in [8] it was 43.8%; in assay [9], -20.4% (active).
`CCN1CCN(c2nc3ccccc3c3c(=O)c4ccccc4sc23)CC1`: the growth in assay [1] was 53.8%; in [2] it was 36.9%; in [3] it was 68.7%; in assay [4] it was 55.2%; in assay [5], 59.9%; in assay [6] it was 60.7%. The growth was 52.6% in assay [7], 37.8% in [8] and 54.5% in assay [9].
`Cc1cc(Cc2cc(C)c(O)c(C)c2)cc(C)c1O`: the growth is 58.2% in [1]; 61.9% in [2]; 106% in assay [3]; 77.1% in assay [4]; 53% in assay [5]; 45.2% in assay [10]. Further, the growth was 28.2% in assay [6], 19.4% in [8] and 52.8% in [9].
Regarding `N=C1c2nc3n(c2C(=O)c2nc4n(c21)CCCC4)CCCC3`, the growth was 82.2% in assay [1]; 91.5% in [2]; -57.8% (active) in [3]; 96.2% in [4]; 95% in [5]; 98.4% in assay [6]. The growth in [7] was -28.7% (active); in assay [8], 85.7%; in assay [9] it was 71.9%.
As to `COc1ccc(Nc2cc(C)nc(NCCCNc3ccnc4cc(Cl)ccc34)n2)cc1`, the growth in assay [1] is -58.8% (active); in assay [2], -8.6% (active); in assay [3] it was 18.3%; in assay [4], 4% (active); in assay [5], -25.3% (active); in [10], 29.7%. The growth in assay [6] was -82.1% (active); in assay [8] it was 29%; in [9], -94.7% (active).
In the case of `CCCC#CCN(CC)CC`, the growth in assay [1] is 105%; in assay [2], 100%; in assay [3], 112%; in assay [4] it was 104%; in assay [5], 107%; in assay [10], 110%. The growth in [6] is 117%; in [8], 114%; in assay [9] it was 108%.
For `Cc1cccc2c1O/C(=C\c1ccc([N+](=O)[O-])o1)C2=O`, the growth in assay [1] was -34.7% (active); in assay [2] it was -7.67% (active); in [3], -20.8% (active); in [4], -82.4% (active); in assay [5], 45.1%; in assay [6], -85.7% (active). The growth was -23.2% (active) in assay [7], 10.5% in assay [8] and -26% (active) in assay [9].
For `CCN(CC)CCSCCCNc1c2ccc(Cl)cc2nc2ccc(OC)cc12`, the growth was -22.9% (active) in assay [1]; -29.3% (active) in [2]; -16.7% (active) in [3]; -34.1% (active) in assay [4]; -1.76% (active) in assay [5]; -18.7% (active) in assay [10]. Also, the results for the growth in assay [7], in assay [8] and in assay [9] were 6.72% (active), 1.58% (active) and -32.8% (active), respectively.
For `COc1ccccc1/C=C/C(=O)c1ccccc1`, the growth in assay [1] was -36.2% (active); in assay [2] it was 61.8%; in assay [3] it was 105%; in [4], 70.2%; in [5], 118%; in assay [6] it was 59.9%. Further, the growth is 73.9% in [7], 86.7% in assay [8] and 94.8% in assay [9].
Take `CCOC(=O)CNC(=O)CCCCSc1ncnc2nc[nH]c12`: the growth is 107% in assay [1]; 108% in assay [2]; 90.1% in [3]; 111% in [4]; 115% in assay [5]; 112% in [6]. Besides, the growth was 107% in assay [7], 97.3% in assay [8] and 100% in [9].
`O=C(CC(C(=O)c1ccccc1)N1CCOCC1)c1ccccc1` (stereo unspecified): the growth in [1] is 40.5%; in assay [2], 97.3%; in assay [3], 95.5%; in [4], 106%; in assay [5], 98.3%; in [10] it was 106%. The growth is 99% in [7], 98% in [8] and 72.1% in [9].
For `COc1cc(Nc2ncnc(Nc3ccc4c(n3)NC(=O)C(C)(C)O4)n2)cc(OC)c1OC`, the growth in assay [1] is 20.6%; in assay [2] it was 24.1%; in assay [3], 29.3%; in assay [4], 39.8%; in [5] it was -19.6% (active); in assay [10] it was -46.1% (active). The growth in assay [6] was 35.9%; in [9] it was 34.5%.
Turning to `CC/C(=N\N=C(/CC)c1ccc(Br)cc1)c1ccc(Br)cc1`, the growth in assay [1] is 93.9%; in [2], 116%; in [3], 92.4%; in assay [4] it was 93.7%; in assay [5], 100%; in assay [10], 79.5%. The growth is 110% in [7], 105% in assay [8] and 83% in [9].
Turning to `Nc1cc2c(cc1Cl)-c1ccc([N+](=O)[O-])cc1/C2=N\O`, the growth in assay [1] is 44.7%; in [2], 99.5%; in assay [3], 145%; in assay [4] it was 88.9%; in [5], 97%; in [6], 86.6%. Moreover, the growth in assay [7] is 106%; in assay [8], 95.1%; in [9], 101%.
Consider `C/C(N)=C(\C#N)C(=O)c1ccccc1`, for which the growth in assay [1] is 99.2%; in assay [2] it was 103%; in [3], 97.9%; in assay [4], 104%; in assay [5] it was 99.5%; in [10], 101%. The growth in assay [6] is 112%; in assay [8] it was 105%; in [9] it was 94.1%.
On to `O=C(Cc1csc2nc(-c3ccc(Cl)cc3)cn12)N/N=C/c1ccccc1O`, for which the growth in [1] is 23.6%; in [2], 41.6%; in assay [3], 58.2%; in assay [4], 43.2%; in assay [5] it was 52.7%; in assay [10] it was 11.7%. Moreover, the growth was 13.9% in assay [6], 41.3% in assay [8] and 57.7% in [9].
With `Fc1cc(C(F)(F)F)ccc1-c1cncnc1NC1CCCCCC1`, the growth in [1] is 76.1%; in assay [2], 87.1%; in assay [3] it was 106%; in assay [4], 85.3%; in assay [5] it was 101%; in assay [10], 96.8%. The values for the growth in assay [6], in assay [8] and in assay [9] were 109%, 91.4% and 91.8%, respectively.
As for `CCOCC(=O)C(C#N)c1ccc(Cl)c(Cl)c1` (stereo unspecified), the growth in assay [1] was 88.9%; in assay [2], 101%; in [3], 96.6%; in assay [4] it was 91.3%; in assay [5] it was 100%; in assay [6], 110%. Besides, the values for the growth in assay [7], in assay [8] and in [9] were 100%, 115% and 124%, respectively.
Take `O=C(NN1C(=O)CSC1c1ccc(Cl)cc1)c1cccnc1` (stereo unspecified): the growth in assay [1] is 74.8%; in [2] it was 99.7%; in assay [3] it was 86.7%; in [4], 118%; in [5], 106%; in [10] it was 112%. Besides, the growth was 121% in [6], 91.4% in [8] and 102% in [9].
Consider `CCCCCCCCCCCC[n+]1ccc(C(N)=O)cc1`, for which the growth in assay [1] is -6.05% (active); in assay [2], 16.1%; in [3], 20.5%; in assay [4], 48.8%; in [5], 45.5%; in assay [6], 23.2%. Also, the growth in assay [7] is 31.3%; in assay [8] it was 103%; in assay [9], 38.8%.
Turning to `Cc1c(Cl)cccc1NC(=O)c1sc2nc3c(cc2c1N)C(=O)CCC3`, the growth was 5.08% (active) in assay [1]; 13.5% in [2]; 31.8% in assay [3]; 40.4% in assay [4]; 14.4% in assay [5]; -40.1% (active) in assay [6]. Further, the growth in assay [7] is 17.1%; in assay [8] it was 2.57% (active); in assay [9] it was 54.5%.
In the case of `CCOC(=O)C(=Cc1ccc(Br)cc1)C(=O)OCC`, the growth is -34.3% (active) in assay [1]; -22.4% (active) in assay [2]; 5.97% (active) in assay [3]; 0.0605% (active) in [4]; 34% in assay [5]; -82.1% (active) in assay [10]. Besides, the results for the growth in assay [6], in [8] and in [9] were -35.1% (active), 10.6% and -16.7% (active), respectively.
For the compound `CN(C)CCN1C(=O)c2cccc3c(-c4ccc5ncn(C6CCCCC6)c5c4)ccc(c23)C1=O`, the growth in assay [1] was 7.51% (active); in assay [2] it was 14.7%; in [3], 35.8%; in [4], 30.8%; in assay [5], 23%; in assay [6], 37.6%. Also, the growth in [7] was 40.8%; in assay [8], 20.1%; in [9], 27.8%.

Values taken from PubChem BioAssay (NCI).
